Laboratory results reported in PubChem BioAssay (NCI).
About 79,000 compounds went through this panel and 15% of them were active in at least one assay; those are over-represented in the sample as a whole. Active and inactive are the calls of the source. Cut-off read from the data, not from the text of the source: active = growth inhibition above about 70%; inactive = the rest.

What was measured:
[1] = NCI Yeast Anticancer Drug Screen. Data for the rad50 strain (AID 155);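 note: 0% = growth of vehicle-only cultures of the same strain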; details: S. cerevisiae rad50 strain growth inhibition; at 50.0 µM; hits give high values
Summary of the method: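 Growth of the mutant yeast was measured after compound exposure and referenced to vehicle-treated cultures.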

[2] = NCI Yeast Anticancer Drug Screen. Data for the mec2-1 strain (AID 157); details: S. cerevisiae mec2-1 strain, at 50.0 µM, hits give high values
Summary of the method: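 Strain: mec2-1 (DNA repair/cell cycle alteration). Compound exposure, then growth measured; inhibition expressed relative to vehicle.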

[3] = NCI Yeast Anticancer Drug Screen. Data for the sgs1 mgt1 strain (AID 161);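 note: 0% = growth of cultures given vehicle only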; details: S. cerevisiae sgs1 mgt1 strain, at 50.0 µM, hits give high values
Summary of the method: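 Mutant yeast exposed to compound; growth scored against vehicle-only wells.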

[4] = NCI Yeast Anticancer Drug Screen. Data for the cln2 rad14 strain (AID 165);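 note: 0% = growth equal to vehicle treated cultures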; details: S. cerevisiae cln2 rad14 strain, at 50.0 µM, hits give high values
Summary of the method: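 Compounds are applied to the cln2 rad14 yeast strain, and growth is then compared with that of vehicle-treated cultures to give inhibition.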

[5] = NCI Yeast Anticancer Drug Screen. Data for the bub3 strain (AID 167); details: S. cerevisiae bub3 mutant strain, at 50.0 µM, hits give high values
Summary of the method: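 Whole-cell yeast assay. The mutant strain was incubated with compounds, and growth inhibition was determined by comparison with vehicle-treated cells.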

[6] = NCI Yeast Anticancer Drug Screen. Data for the mlh1 rad18 strain (AID 175); details: S. cerevisiae mlh1 rad18 strain growth inhibition; at 50.0 µM; hits give high values
Summary of the method: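 Read-out is yeast growth inhibition, calculated against vehicle-only controls. The compound was applied to a strain engineered with DNA damage repair alterations.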

Measured: growth inhibition

COC1OC(C(C)Br)C2OC(C)(C)OC12 (stereo not drawn)
inactive: [1] 7.1% | [2] 21.4% | [3] 3.5% | [4] -6.2% | [5] 9.85% | [6] 27.4%

CCCC(=O)NC(Nc1ccc(S(=O)(=O)Nc2nc(C)cc(C)n2)cc1)(C(F)(F)F)C(F)(F)F
inactive: [1] -21.6% | [2] -37.9% | [3] -21.1% | [4] 13.2% | [5] -3.7% | [6] -21.4%

COc1cc(C(=O)Nc2ccc(N3CCCCC3)cc2)cc(OC)c1OC
inactive: [1] 25.1% | [2] 9.2% | [3] 38.4% | [4] -16.2% | [5] 14.6% | [6] 36.3%

CCC(C)C(=O)/C=C/c1ccccc1 (stereo not drawn)
inactive: [1] 14.2% | [2] -6.15% | [3] -2.85% | [4] -25.3% | [5] 21.3% | [6] -12.1%

S=C(NCCNC(=S)SCc1c(Cl)c(Cl)c(Cl)c(Cl)c1Cl)SCc1c(Cl)c(Cl)c(Cl)c(Cl)c1Cl
inactive: [1] 48.1% | [2] 14.3% | [3] 24.6% | [4] -8.85% | [5] -0.7% | [6] 59.8%

C=CCC1(C)C(=O)CCC1=O
inactive: [1] -18.5% | [2] -5.8% | [3] 0.6% | [4] -12.6% | [5] 1.15% | [6] -4.1%

O=[N+]([O-])c1ccc(NC2C(O)OC(CO)C(O)C2O)c([N+](=O)[O-])c1 (stereo not drawn)
inactive: [1] 5.1% | [2] -3.2% | [3] 5.55% | [4] -7.15% | [5] 5.8% | [6] -0.95%

Cc1occc1C(=S)Nc1ccc(Cl)c(/C=N/OC2CCCC2)c1
inactive: [1] 13.2% | [2] 26.1% | [3] 25.1% | [4] 30.7% | [5] 19.3% | [6] 18.8%

Cc1c(C(C)c2[nH]c3ccccc3c2C)[nH]c2ccccc12
inactive: [1] 8.1% | [2] 0.45% | [3] -11.6% | [4] 4.45% | [5] 17.4% | [6] -13.6%

C/C(=N/O)c1sc(-c2nc(C)c(/C(C)=N\O)s2)nc1C
inactive: [1] -1.7% | [2] -19.3% | [3] 4.7% | [4] 4.85% | [5] -6.6% | [6] 3.05%

Cc1nn(C)c2c1C(=O)N(C)CC(=O)N2C
inactive: [1] -25.1% | [2] -38.9% | [3] -22.9% | [4] -14.2% | [5] -20.8% | [6] -8.25%

O=C(NCc1ccc(Cl)c(Cl)c1)Nc1ccccc1Cl
inactive: [1] 10.6% | [2] 24.4% | [3] 23.3% | [4] -2.7% | [5] 24.8% | [6] 17.9%

O=C(O)c1cc([N+](=O)[O-])ccc1Oc1cccc([N+](=O)[O-])c1
inactive: [1] -30.9% | [2] -1.2% | [3] 1.2% | [4] 27% | [5] 2.95% | [6] -8.25%

O=C(Nc1ccc(Cl)cc1)Nc1nnc2nc(CC(=O)c3ccccc3)c(=O)[nH]n12
inactive: [1] 15.7% | [2] 1.1% | [3] 11.9% | [4] -19% | [5] -21.9% | [6] 1.1%

COC(=O)C(=O)c1c(C(=O)OC)nc2nnc(N)n2c1C1CC1
inactive: [1] -5.6% | [2] 11.8% | [3] 7.75% | [4] -17.9% | [5] -5.35% | [6] 4.25%

CNC(=O)OCc1c(COC(=O)NC)c(-c2ccc(F)cc2)n2c1CCC2
inactive: [1] 23.8% | [2] 12.7% | [3] -15.9% | [4] 18.7% | [5] 7.55% | [6] 52.6%

Cn1c(=S)c2[nH]c(SCCCc3ccccc3)nc2n(C)c1=O
inactive: [1] -19.4% | [2] -36% | [3] -5.8% | [4] -32.3% | [5] -25.9% | [6] 12.5%

C=CCOC(=O)C(C)OC(=O)/C(Cl)=C/C(=O)O (stereo not drawn)
inactive: [1] -2.45% | [2] 7.25% | [3] 16.4% | [4] -29.4% | [5] 10.5% | [6] 6.15%

O=C(Oc1c(OC(=O)c2ccccc2)c2ccccc2c2ccccc12)c1ccccc1
inactive: [1] 3.2% | [2] 9.35% | [3] 7.85% | [4] -1.7% | [5] -1.25% | [6] 20.4%

CCOC(=O)c1ccccc1OCc1ccccc1
inactive: [1] 13.3% | [2] 15.2% | [3] 5.75% | [4] -5.9% | [5] 51.8% | [6] 14.9%

C=C1CC[C@H]2C(C)=CC[C@H]3C(=C)C(=O)O[C@@H]3[C@@H]12
inactive: [1] -36.4% | [2] -17% | [3] -24.1% | [4] -3.9% | [5] -15.4% | [6] -6%

CCC(CCCN)Nc1cc(OC)cc2c(C)ccnc12 (stereo not drawn)
inactive: [1] -53.9% | [2] -3.1% | [3] 1.75% | [4] -4.5% | [5] 21.2% | [6] -21.2%

C#CC(C)(C)OC(=O)Nc1cccc(Cl)c1
inactive: [1] 12.8% | [2] -11.3% | [3] -16.1% | [4] -8.35% | [5] -20.6% | [6] 10.7%

Cc1cc(S(=O)(=O)/N=C(/NN)Nc2ccc(Cl)cc2)c(S)cc1Cl
inactive: [1] 22.6% | [2] 8.15% | [3] 19.9% | [4] 3.8% | [5] 27.5% | [6] 29.9%

O=c1[nH]nc(SCc2ccccc2)c(=O)[nH]1
inactive: [1] -18.1% | [2] -3.5% | [3] -16.6% | [4] -5.8% | [5] 0% | [6] -18.9%

c1ccc(CC2(c3ccccc3)OCc3ccccc32)cc1 (stereo not drawn)
inactive: [1] 6% | [2] 12.2% | [3] 17.6% | [4] 15.4% | [5] -2.2% | [6] 20.5%

CCCCCCCCCCCCCCCC(=O)OCC(O)C1OC(=O)C(O)=C1O (stereo not drawn)
inactive: [1] 28.1% | [2] -0.75% | [3] 4.6% | [4] 9.15% | [5] 24.2% | [6] 46.7%

CCOC(=O)c1cc(C)nc(Cl)c1[N+](=O)[O-]
inactive: [1] 19.4% | [2] 5.9% | [3] 4.35% | [4] 0.65% | [5] -3.45% | [6] 6.95%

Cc1cc(C(C)(C)CC(=O)O)cc(C)c1C
inactive: [1] 60.6% | [2] 37.4% | [3] 27.6% | [4] 43.6% | [5] 54% | [6] 56.3%

COc1cc(C(=O)C[n+]2ccccc2)ccc1O
active: [1] 95.3% | [2] 86.2% | [3] 84.5% | [4] 97.2% | [5] 97.7% | [6] 99.5%

CCOC(=O)C(=CN1CCCCCC1)C(=O)OCC
inactive: [1] 19.8% | [2] 13.2% | [3] 13.2% | [4] 6.1% | [5] -0.25% | [6] 32.5%

CC1C(=O)CCC2CCCCC21 (stereo not drawn)
inactive: [1] 18.1% | [2] -17.4% | [3] 8.05% | [4] 7.95% | [5] 12.2% | [6] 17.2%

O=C(NNS(=O)(=O)c1ccccc1)c1cccc([N+](=O)[O-])c1
inactive: [1] -0.95% | [2] -18.8% | [3] 7.25% | [4] 8.2% | [5] 5% | [6] -11.4%

O=S(=O)(N/N=C/c1c(Cl)cccc1Cl)c1ccccc1
inactive: [1] 18.9% | [2] 12.1% | [3] 11.9% | [4] -9.35% | [5] 9.65% | [6] 31.5%

O=C(Nc1ccc(Cl)cc1)Oc1ccc(Br)cc1Br
inactive: [1] 10.9% | [2] -3.95% | [3] 10.7% | [4] 4.65% | [5] -2.7% | [6] 13.2%

CCN(CC)CC
inactive: [1] -8.4% | [2] -6.2% | [3] -21.2% | [4] -53.4% | [5] -19% | [6] 19.4%

CCCCC(CC)CSCCOC(C)OCCSCC(CC)CCCC (stereo not drawn)
inactive: [1] 34.3% | [2] 2.25% | [3] 25.6% | [4] 39.9% | [5] 6.6% | [6] 27.9%

c1ccc2c(c1)C1CC3N=NC1C23 (stereo not drawn)
inactive: [1] 3.3% | [2] -1.35% | [3] -10.5% | [4] -20.1% | [5] 3.8% | [6] -3.95%
